This excerpt belongs to a sample that is enriched for hits.
TTR transcr act = TTR transcription activators in neuroblastoma reporter cells, primary screen, cell-based, luminescence, SH-SY5Y, TTR promoter Gaussia luciferase. AID 1117267, 2014. 100% = recombinant luciferase protein wells. activation, % at 16.7 µM. 92,000 tested, 1.3% active;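 active = activation above the mean of all tested compounds plus 3 SD, cut at about 9.5% in these data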;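 also: cells exposed to compounds for one day before reading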
HuH7 TTR inh = TTR promoter reporter inhibitors in hepatoma cells, counter-screen for TTR transcription activator project, cell-based, luminescence, HuH7 hepatoma; shares compounds with TTR transcr act; HuH7 TTR promoter-Gaussia luciferase reporter; inhibition, % at 16.7 µM; 1,100 tested, 4% active;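 active = average inhibition above the solvent-only control wells' mean plus 3 SD, cut at about 15% in these data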;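 also: inhibitors lower well luminescence so higher value means more inhibition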
TTR up confirm = TTR transcription activators, retest, confirmation, cell-based, luminescence, SH-SY5Y, triplicate. activation, % at 16.7 µM. SHSY5Y TTR promoter Gaussia luciferase; 100% = purified Lucia enzyme wells, no cells. shares compounds with TTR transcr act. AID 1117280, 2014. 1,100 tested, under 10 active;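 active = mean activation above a set limit taken from the earlier primary screen, cut at about 11% in these data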
Hits are given with their value; n = inactive.

SMILES	TTR transcr act	others
CC(C)N(CC#CCC(O)(c1ccccc1)c1ccccc1)C(C)C	n
CCn1ncc(/C=N\NC(=O)c2csc3ccccc23)c1C	15	HuH7 TTR inh=18;TTR up confirm=n
CNS(=O)(=O)/C=C/c1ccccc1CCNC(=O)OC(C)(C)C	n
CN(/N=C/c1ccc([N+](=O)[O-])o1)c1ccccc1	n
CCCCNC(=O)Cn1cnc2c(cnn2-c2ccc(C)c(C)c2)c1=O	n
CC(=O)c1ccc(OCC(O)CNCc2ccc3c(c2)OCO3)cc1 (centres undefined)	n
CC(C)(C)OC(=O)NC1CCN(c2nc(-c3ccc(Br)cc3)cs2)CC1	n
c1nc(NCC2CC2)c2cc(-c3ccc4c(c3)OCO4)ccc2n1	n
Cc1cccc(C)c1NC(=O)c1ccc(OCc2c(C)noc2C)cc1	n
CCn1c(=O)c(C)nn2c3ccccc3nc12	n
CCn1c(Cc2ccccc2)n[nH]c1=S	n
CCOc1ccc(N=C2SCC(=O)N2CC)cc1	18	HuH7 TTR inh=n;TTR up confirm=n
CCOc1ccc(Oc2nc(NCC(C)C)nc(OC)n2)nn1	n
O=c1ccn([C@@H]2O[C@H](CNCc3ccc(-n4cccn4)cc3)[C@@H](O)[C@H]2O)c(=O)[nH]1	n
CCCC[C@H]1C2CC(OC(=O)NCCCC(=O)OCC)C(C2)[C@H]2CCCCN21 (some centres undefined)	n
CN=C1S/C(=C/c2cc(C)n(Cc3ccccc3)c2C)C(=O)N1C	n
COc1ccc(CN2C(=O)c3cccnc3C2=O)cc1S(=O)(=O)NCc1ccc(C)cc1	n
Cc1ccc(CS(=O)(=O)c2nsc(C)c2C#N)cc1	19	HuH7 TTR inh=n;TTR up confirm=n
CCOC(=O)C1CCN(C(=O)C(C)(C)NC(=O)Nc2ccc(OC)c(Cl)c2)CC1	n
COC(=O)N[C@H]1CC=C[C@@H]1Cc1cccc(Oc2ccccc2)c1	n
COc1nc(-c2ccccc2)ncc1S(=O)(=O)c1ccccc1	n
CN1C2=NC(c3ccccc3)CC(=O)N2/C(=C\c2ccccc2)C1c1ccccc1C(F)(F)F (centres undefined)	n
O=S(=O)(Oc1ccccc1-c1ccccc1)c1ccccc1	n
Cc1ccc(OCC(=O)NC(=S)Nc2cccc(NC(=O)c3ccccc3)c2)cc1	n
CCN(CC)S(=O)(=O)c1cc(NS(=O)(=O)c2cccc(Cl)c2Cl)ccc1C	n
SMILES	TTR transcr act	others
CCCCN1C(=O)c2ccccc2NC1c1ccc(OC)c(COc2ccc(NC(C)=O)cc2)c1 (centres undefined)	n
Cc1cccc(NC(=O)C(C)Sc2nc3ccccc3c(=O)n2CCCN2CCOCC2)c1 (centres undefined)	21	HuH7 TTR inh=n;TTR up confirm=n
N#Cc1cccc(NC(=O)CN2NS(=O)(=O)c3ccccc3C2=O)c1	10.8	HuH7 TTR inh=n;TTR up confirm=n
COC(CNC(=O)[C@H](Cc1c[nH]c2ccccc12)NC1(C(=O)NCc2ccccc2)CCCCC1)OC	n
Cc1cc(C(=O)C(C)Sc2cccc[n+]2[O-])c(C)n1-c1ccc(Cl)cc1 (centres undefined)	n
O=C(OCc1cn(Cc2cccc(C(F)(F)F)c2)nn1)N1CCOCC1	n
CNC(=S)NNC(=O)c1sc(-c2cc(C)on2)nc1C	13.7	HuH7 TTR inh=n;TTR up confirm=n
CNC(C#Cc1ccccc1)c1ccccc1C(F)(F)F (centres undefined)	n
S=c1[nH]nc(COc2ccccc2)n1/N=C/C=C/c1ccco1	n
O=C(Nc1ccccc1)Nc1c(-c2ccc(F)cc2)nc2ncccn12	n
O=C(NNC(=O)c1cc2ccccc2oc1=O)c1ccccc1	n
Cc1ccc(S(=O)(=O)N2CC(O)CC2C(=O)NCc2ccc3c(c2)OCO3)cc1 (centres undefined)	14.5	HuH7 TTR inh=n;TTR up confirm=n
CCCCCCCCN1C(=O)[C@@H](CC(=O)N2CCOCC2)C[C@@]2(C(=O)OC)C1=C[C@H](C(C)C)O[C@@H]2C1CC1	n
CC(C)CN1C(=O)C[C@@]2(C(=O)N(C)c3ccc(NS(=O)(=O)C4CCCCC4)cc32)C1c1ccccc1 (some centres undefined)	n
CCOC(=O)[C@@]12CCCC=C1N(CCc1ccc(Cl)cc1)C(=O)[C@H]2CC(=O)NCCCCc1ccccc1	n
COC(=O)[C@]12C[C@H](CC(=O)NCCCCc3ccccc3)C(=O)N(Cc3ccccc3)C1=C[C@H](COCc1ccccc1)O[C@@H]2C	n
CCOC(=O)C(=O)Nc1ccccc1C(=O)OCC	n
Cc1cccc(Oc2nc(-c3ccccc3)cc(C)c2S(C)(=O)=O)c1C	12	HuH7 TTR inh=n;TTR up confirm=n
CCN(CC)S(=O)(=O)c1ccc(NS(=O)(=O)c2ccc(OC)c([N+](=O)[O-])c2)cc1	n
CC(=O)Nc1sc2c(c1-c1nc3ccccc3s1)CCCNC2	n
COC(=O)Cn1c(=NC(=O)c2ccc(OC)c(OC)c2)sc2cc(OC)ccc21	11.6	HuH7 TTR inh=n;TTR up confirm=n
CCOC(=O)C1=C[C@@H](CC)N(S(=O)(=O)c2ccc([N+](=O)[O-])cc2)[C@H]1c1ccccc1	47.6	HuH7 TTR inh=n;TTR up confirm=n
Cc1ccc(NC(=O)C2CC3CCC2C3)c(C)c1 (centres undefined)	n
COc1c(C(C)(C)C)cc(S(=O)(=O)N2c3ccccc3C[C@H]2C)cc1C(C)(C)C	n
O=S(=O)(c1cc(Cl)ccc1Cl)N1CCC2(CC1)OCCO2	12	HuH7 TTR inh=n;TTR up confirm=n
SMILES	TTR transcr act	others
CCC[C@H]1[C@@H](OC(=O)Oc2ccc([N+](=O)[O-])cc2)CC[C@@]23CCCN2C(=O)CCC[C@@H]13	n
O=C(Cc1ccc(Cl)cc1)Nc1cccc(-c2nnc(-c3ccco3)o2)c1	n
COc1ccc(C(C)=O)cc1COC(=O)c1ccc(OCc2c(C)noc2C)cc1	n
CN(Cc1ccccc1)C(=O)OCc1cn(Cc2ccccc2Cl)nn1	n
COc1ccc(N(C(C)C(=O)N/N=C/c2ccc(OC)c(OC)c2)S(C)(=O)=O)cc1 (centres undefined)	n
Cc1cc(C(=O)OCC(=O)Nc2cccc(S(=O)(=O)N(C)C)c2)c2ccccc2n1	n
COC(=O)[C@]12C[C@H](CC(=O)NCc3ccccc3)C(=O)N(Cc3cccc4ccccc34)C1=C[C@H](C(C)C)O[C@@H]2C1CC1	n
O=C(N/N=C/C=C/c1ccccc1)c1n[nH]c2c1CCC2	11	HuH7 TTR inh=n;TTR up confirm=n
Cc1ccc2nc(-c3sc4nc(C)ccc4c3N)[nH]c2c1	n
CN(Cc1ccccc1)C(=O)OCc1cn(Cc2ccc(F)cc2)nn1	n
C=CCN(Cc1ccc(OC)cc1OC)C(C#CCCCC)c1ccccc1 (centres undefined)	n
CCCC1CCC2(CC1)CCC2OC(=S)Nc1ccccc1Br (centres undefined)	n
COC(=O)[C@]12C[C@H](CC(=O)NCc3ccccc3)C(=O)N(Cc3ccco3)C1=C[C@H](COCc1ccccc1)O[C@@H]2C	n
CCOc1ccc(NC(=O)C(NC(=O)C2CCC(C)CC2)C(C)C)cc1 (centres undefined)	n
COc1ccccc1NC(=O)Cc1noc(CSc2nnc(N)s2)n1	11.3	HuH7 TTR inh=n;TTR up confirm=n
COC(=O)CNC(=O)[C@H](Cc1ccccc1)NC1(C(=O)NCCc2c[nH]c3ccccc23)CCCCC1	n
O=C(Nc1ccc(NC(=O)c2ccccc2Cl)c(Cl)c1)c1ccccn1	n
Cc1ccccc1NCC(=O)N/N=C/c1c[nH]c2ccccc12	n
CC(C)c1nc2sc3c(=O)[nH]c(=S)[nH]c3c2c2c1CCCC2	n
CC(C)[C@@H](C)/C=C/[C@@H](C)[C@H]1CC[C@@H]2[C@]1(C)CCC1[C@]23C=C[C@]2(C[C@@H](O)CC[C@]12C)N(C(=O)Cc1ccccc1)O3 (some centres undefined)	n
C[C@H]1[C@@H](N(C)Cc2ccccc2)CC[C@@]23CCCN2C(=O)CCC[C@@H]13	n

Bioassay records (PubChem)
